Test results as given in PubChem BioAssay AID1159580 (chemical genetic matrix, 2015).
Where “and” joins values, the source holds several entries; their conditions need not be identical. Identical values can stand only once. The whole screen tested about 5,500 compounds, of which about 2,000 (36%) were called active. Inconclusive results (about 18%) are left out. Cut-off read from the data, not from the text of the source: active = normalized growth mostly below about 0.91 (no sharp cut-off); inconclusive = no clear call, values can overlap the other calls; inactive = mostly above about 0.92. The list shows a part of the results.

Experiment: chemical genetic growth profiling, strain panel (AID 1159580);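 note: tested at 20 µM; growth read once vehicle control cultures reached saturation at 30 °C; 1 = growth at the plate median or of vehicle wells; lower values mean less growth of the strain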
Settings: growth OD

Measured: normalized growth

NC(=O)c1cccc(N)c1
inactive: S. cerevisiae deletion strains, locus YJR043C, strain POL32, stronger effect = lower value 1.01 | S. cerevisiae deletion strains, locus YJR075W, strain HOC1, stronger effect = lower value 1.01 | S. cerevisiae deletion strains, locus YKL009W, strain mrt4, stronger effect = lower value 0.996 | S. cerevisiae deletion strains, locus YKL068W, stronger effect = lower value 0.993 | S. cerevisiae deletion strains, locus YKL085W, strain MDH1 (second series), stronger effect = lower value 1 | S. cerevisiae deletion strains, locus YKL085W, strain MDH1, stronger effect = lower value 1 | S. cerevisiae deletion strains, locus YKL160W, strain elf1, stronger effect = lower value 0.984 | S. cerevisiae deletion strains, locus YKL190W, strain CNB1, stronger effect = lower value 1.02 | S. cerevisiae deletion strains, locus YKR001C, strain vps1, stronger effect = lower value 0.996 | S. cerevisiae deletion strains, locus YKR026C, strain gcn3, stronger effect = lower value 0.977 | S. cerevisiae deletion strains, locus YKR091W, strain srl3, stronger effect = lower value 0.977 | S. cerevisiae deletion strains, locus YLL001W, strain dnm1, stronger effect = lower value 0.93 | S. cerevisiae deletion strains, locus YLL026W, stronger effect = lower value 0.984 | S. cerevisiae deletion strains, locus YLL041C, strain sdh2, stronger effect = lower value 0.97 | S. cerevisiae deletion strains, locus YLR027C, strain aat2, stronger effect = lower value 0.997 | S. cerevisiae deletion strains, locus YLR039C, strain RIC1, stronger effect = lower value 1 | S. cerevisiae deletion strains, locus YLR058C, strain SHM2, stronger effect = lower value 1.01 | S. cerevisiae deletion strains, locus YLR102C, strain apc9, stronger effect = lower value 0.998 | S. cerevisiae deletion strains, locus YLR221C, strain rsa3, stronger effect = lower value 0.962 | S. cerevisiae deletion strains, locus YLR258W, strain gsy2, stronger effect = lower value 0.972 | S. cerevisiae deletion strains, locus YLR262C, strain YPT6 (second series), stronger effect = lower value 0.966 | S. cerevisiae deletion strains, locus YLR262C, strain YPT6, stronger effect = lower value 1.01 | S. cerevisiae deletion strains, locus YLR268W, strain sec22, stronger effect = lower value 0.996 | S. cerevisiae deletion strains, locus YLR320W, strain mms22, stronger effect = lower value 0.988 | S. cerevisiae deletion strains, locus YLR330W, strain CHS5, stronger effect = lower value 1.01 | S. cerevisiae deletion strains, locus YLR342W, strain FKS1 (second series), stronger effect = lower value 1.01 | S. cerevisiae deletion strains, locus YLR342W, strain FKS1, stronger effect = lower value 0.942 | S. cerevisiae deletion strains, locus YLR357W, strain rsc2, stronger effect = lower value 0.976 | S. cerevisiae deletion strains, locus YLR370C, strain arc18, stronger effect = lower value 0.941 | S. cerevisiae deletion strains, locus YLR371W, strain rom2, stronger effect = lower value 1 | S. cerevisiae deletion strains, locus YLR384C, strain iki3, stronger effect = lower value 0.992 | S. cerevisiae deletion strains, locus YLR418C, strain cdc73, stronger effect = lower value 1.01 | S. cerevisiae deletion strains, locus YML016C, strain PPZ1, stronger effect = lower value 1 | S. cerevisiae deletion strains, locus YML032C, strain rad52, stronger effect = lower value 0.993 | S. cerevisiae deletion strains, locus YML120C, strain ndi1, stronger effect = lower value 0.994 | S. cerevisiae deletion strains, locus YML124C, strain tub3, stronger effect = lower value 0.995 | S. cerevisiae deletion strains, locus YMR058W, strain fet3, stronger effect = lower value 0.965 | S. cerevisiae deletion strains, locus YMR078C, strain ctf18, stronger effect = lower value 0.999 | S. cerevisiae deletion strains, locus YMR125W, strain sto1, stronger effect = lower value 0.976 | S. cerevisiae deletion strains, locus YMR129W, stronger effect = lower value 1.01 | S. cerevisiae deletion strains, locus YMR205C, strain PFK2, stronger effect = lower value 0.991 | S. cerevisiae deletion strains, locus YMR223W, strain ubp8, stronger effect = lower value 0.993 | S. cerevisiae deletion strains, locus YMR231W, strain pep5, stronger effect = lower value 0.984 | S. cerevisiae deletion strains, locus YMR263W, strain SAP30, stronger effect = lower value 1.02 | S. cerevisiae deletion strains, locus YMR307W, strain GAS1, stronger effect = lower value 1.02 | S. cerevisiae deletion strains, locus YNL067W, strain RPL9B, stronger effect = lower value 1.01 | S. cerevisiae deletion strains, locus YNL071W, strain lat1, stronger effect = lower value 0.961 | S. cerevisiae deletion strains, locus YNL128W, strain TEP1, stronger effect = lower value 1.01 | S. cerevisiae deletion strains, locus YNL153C, strain GIM3, stronger effect = lower value 1.01 | S. cerevisiae deletion strains, locus YNL175C, strain NOP13, stronger effect = lower value 1.02 | S. cerevisiae deletion strains, locus YNL197C, strain WHI3, stronger effect = lower value 1.01 | S. cerevisiae deletion strains, locus YNL209W, strain ssb2, stronger effect = lower value 0.985 | S. cerevisiae deletion strains, locus YNL224C, strain SQS1, stronger effect = lower value 1.02 | S. cerevisiae deletion strains, locus YNL233W, strain BNI4, stronger effect = lower value 0.999 | S. cerevisiae deletion strains, locus YNL248C, strain rpa49, stronger effect = lower value 0.974 | S. cerevisiae deletion strains, locus YNL250W, strain rad50, stronger effect = lower value 0.988 | S. cerevisiae deletion strains, locus YNL271C, strain bni1, stronger effect = lower value 0.989 | S. cerevisiae deletion strains, locus YNL298W, strain CLA4, stronger effect = lower value 1.01 | S. cerevisiae deletion strains, locus YNL307C, strain MCK1, stronger effect = lower value 0.996 | S. cerevisiae deletion strains, locus YNL322C, strain KRE1 (second series), stronger effect = lower value 0.968 | S. cerevisiae deletion strains, locus YNL322C, strain KRE1, stronger effect = lower value 1.01 | S. cerevisiae deletion strains, locus YNR049C, strain mso1, stronger effect = lower value 0.965 | S. cerevisiae deletion strains, locus YNR052C, strain pop2, stronger effect = lower value 1 | S. cerevisiae deletion strains, locus YOL006C, strain TOP1, stronger effect = lower value 1.06 | S. cerevisiae deletion strains, locus YOL012C, strain htz1 1 | S. cerevisiae deletion strains, locus YOL147C, strain pex11, stronger effect = lower value 1 | S. cerevisiae deletion strains, locus YOR001W, strain rrp6, stronger effect = lower value 0.97 | S. cerevisiae deletion strains, locus YOR061W, strain CKA2, stronger effect = lower value 1 | S. cerevisiae deletion strains, locus YOR069W, strain VPS5, stronger effect = lower value 1.01 | S. cerevisiae deletion strains, locus YOR070C, strain gyp1, stronger effect = lower value 1.02 | S. cerevisiae deletion strains, locus YOR080W, strain dia2, stronger effect = lower value 0.981 | S. cerevisiae deletion strains, locus YOR083W, strain WHI5 (second series), stronger effect = lower value 1.02 | S. cerevisiae deletion strains, locus YOR083W, strain WHI5, stronger effect = lower value 0.994 | S. cerevisiae deletion strains, locus YOR106W, strain vam3, stronger effect = lower value 0.972 | S. cerevisiae deletion strains, locus YOR136W, strain idh2, stronger effect = lower value 0.993 | S. cerevisiae deletion strains, locus YOR144C, strain elg1, stronger effect = lower value 0.992 | S. cerevisiae deletion strains, locus YOR184W, strain ser1, stronger effect = lower value 1 | S. cerevisiae deletion strains, locus YOR265W, strain rbl2, stronger effect = lower value 0.968 | S. cerevisiae deletion strains, locus YOR270C, strain vph1, stronger effect = lower value 0.995 | S. cerevisiae deletion strains, locus YOR290C, strain snf2, stronger effect = lower value 0.974 | S. cerevisiae deletion strains, locus YOR316C, strain cot1, stronger effect = lower value 1 | S. cerevisiae deletion strains, locus YPL051W, strain arl3, stronger effect = lower value 1 | S. cerevisiae deletion strains, locus YPL055C, strain LGE1, stronger effect = lower value 1.06 | S. cerevisiae deletion strains, locus YPL078C, strain atp4, stronger effect = lower value 0.963 | S. cerevisiae deletion strains, locus YPL106C, strain sse1, stronger effect = lower value 0.964 | S. cerevisiae deletion strains, locus YPL240C, strain hsp82, stronger effect = lower value 0.984 | S. cerevisiae deletion strains, locus YPL241C, strain CIN2, stronger effect = lower value 1.01 and 1 | S. cerevisiae deletion strains, locus YPR119W, strain clb2, stronger effect = lower value 0.988 | S. cerevisiae deletion strains, locus YPR141C, strain kar3, stronger effect = lower value 0.996 | S. cerevisiae deletion strains, locus YPR163C, strain tif3, stronger effect = lower value 1 | S. cerevisiae deletion strains, locus YPR167C, strain met16, stronger effect = lower value 0.996 | S. cerevisiae deletion strains, strain wtn01, stronger effect = lower value 0.983 | S. cerevisiae strains, strain wild type, stronger effect = lower value 1
